Measured values as given in PubChem BioAssay AID686978 (National Center for Advancing Translational Sciences (NCATS), 2013).
Out of some 420,000 compounds screened, about 64,000 (15%) were called active. About 27% were inconclusive and are not listed. The call rests on the fitted dose curve; in most records, active means well fitted inhibition curve with a large enough effect; inconclusive means small, poorly fitted or top-dose-only effect; inactive means flat fitted curve, though single readings scatter. These entries were drawn from the full list. Where a call stands in place of a potency, no number is given.

Assay: qHTS for Inhibitors of human tyrosyl-DNA phosphodiesterase 1 (TDP1): qHTS in cells in absence of CPT; further: nearly all actives have a fitted effect of over 55% in size
Details: DT40 Tdp1-/- hTDP1 cells, no CPT, ATP luminescence, 48 h; activity change, negative = growth inhibition: at 46.2 µM (top of the series)
Procedure, shortened: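 Stably hTDP1-transfected Tdp1-null chicken DT40 cells were treated with library compounds minus camptothecin and grown for at least 48 hr at 37 °C, after which cellular ATP was quantified by luminescence.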
Potency means the concentration at half of the fitted maximal effect.

| SMILES | Potency |
| --- | --- |
| Cc1ccc(NC(=O)N2CCSc3ccccc32)cc1 | inactive |
| Cc1ccc(NS(=O)(=O)c2ccc(C(C)(C)C)cc2)cn1 | inactive |
| Cc1ccc(-c2nn(-c3ccccc3)cc2C(=O)NC2CCC(O)CC2)cc1 (centres undefined) | inactive |
| Cc1ccc(C(=O)Nc2ccn(C)n2)cc1 | inactive |
| CC(C)NC(=O)C(c1ccc(F)cc1)N(C(=O)CCC(=O)Nc1ccccn1)c1ccccc1F (centres undefined) | inactive |
| CC1(Cc2ccccc2C#N)C(=O)Nc2ccc(-c3ccc4[nH]ccc4c3)cc21 (centres undefined) | 4.11 µM (active) |
| Cc1cc(=O)oc2c(C(=O)c3ccccc3)c(OCC(N)=O)ccc12 | inactive |
| COC(C(=O)NCc1ccccc1C)c1ccccc1 (centres undefined) | inactive |
| O=C(O)C1CC=CCC1C(=O)Nc1ccccc1C(=O)N1CCN(c2ccccc2)CC1 (centres undefined) | 20.6 µM (active) |
| O=C(c1cnccn1)N1CCC[C@@]2(CCN(Cc3ccncc3)C2)C1 | inactive |
| N[C@@H](C(=O)O)c1ccc(P(=O)(O)O)cc1 | inactive |
| COC(=O)[C@]1(C)CCC[C@@]2(C)C3CC[C@]4(OC(C)=O)C[C@@]3(CCC21)CC4=NO (some centres undefined) | 16.4 µM (active) |
| CC(CNC(=O)c1ccc(N)cc1)NC(=O)c1ccc(N)cc1 (centres undefined) | inactive |
| CCCc1nc(SCC(=O)Nc2ccccc2OC)c2c(=O)n(C)c(=O)n(C)c2n1 | 23.1 µM (active) |
| CC(=O)c1ccc(NC(=O)C2CC(=O)Nc3nc4ccccc4n32)cc1 (centres undefined) | inactive |
| CCOC(=O)C1C(C)C(C(C)(C)C)N(S(=O)(=O)c2ccc(C)cc2)C1c1ccccc1 (centres undefined) | 16.4 µM (active) |
| CCOC(=O)NC(=O)C(=CNc1cccc(OC)c1)C(=O)NC(=O)OCC | inactive |
| O=C(NN=Cc1ccc([N+](=O)[O-])cc1)C1CC1 | inactive |
| CCOC(=O)C1CCN(CC(=O)Nc2ccc(OC)c(S(=O)(=O)N3CCCCC3)c2)CC1 | inactive |
| COc1cccc(C(=O)NC2=NC(c3ccc(N(C)C)cc3)CC(=O)N2)c1 (centres undefined) | inactive |
| O=C(NCc1ccc2c(c1)OCO2)c1c(-c2ccsc2)sc2ccccc12 | 14.6 µM (active) |
| CSc1ccc(Cl)c(C(=O)OCC(=O)N2CCNC2=O)c1 | inactive |
| O=C1c2ccccc2C(=O)N1c1ccccc1S(=O)C(F)(F)F (centres undefined) | inactive |
| CSCC[C@H](NC(=O)NC1CCCC1)C(=O)O | inactive |
| CC(=O)N(CC(O)CO)c1c(I)c(C(=O)NCC(O)CO)c(I)c(C(=O)NCC(O)CO)c1I (centres undefined) | inactive |

| SMILES | Potency |
| --- | --- |
| Cc1[nH]c(C)c(S(=O)(=O)N2CCC(C)CC2)c1C(=O)N1CCCC1 | inactive |
| Cc1oc2ncnc(N3CCCCC3)c2c1C(=O)N1CCN(c2cccc(Cl)c2)CC1 | 16.4 µM (active) |
| CN(CC(=O)Nc1cccc(F)c1)C(=O)CC1CCCC1 | inactive |
| COC(=O)C1CCCCN1C(=O)c1ccc(OC2CCN(C(C)=O)CC2)c(OC)c1 (centres undefined) | inactive |
| O=C(c1cccc(C(=O)N2CCN(c3ccc(F)cc3)CC2)c1)N1CCN(c2ccc(F)cc2)CC1 | 13 µM (active) |
| COc1ccc(NC(=O)C2CCCN(S(=O)(=O)c3cccc4nonc34)C2)cc1Cl (centres undefined) | inactive |
| CC1O[C@@H](Oc2c(-c3ccc(O)c(O)c3)oc3cc(O)cc(O)c3c2=O)C(O)C(O)C1O (some centres undefined) | inactive |
| COc1ccc(CCNC(=O)c2cn(C)c3ccc(S(=O)(=O)N(C)C4CCCCC4)cc3c2=O)cc1OC | inactive |
| CCOc1ccc(C(C(=O)NCCOC)N(CCOC)C(=O)CCC(=O)Nc2ccccn2)cc1 (centres undefined) | inactive |
| Cc1ccc2nc(COc3cccc(NC(=O)c4ccccc4Cl)c3)cc(=O)n2c1 | inactive |
| Cc1ccc(NC(=O)Cc2nnc(SCC(=O)Nc3nncs3)n2C)cc1 | inactive |
| CCOc1ccc(NC(=O)CN(C)C(=O)c2cccc(S(=O)(=O)N3CCCC3)c2)cc1OCC | inactive |
| Cc1ccc2nc(-c3ccc(Br)cc3)cn2c1 | inactive |
| CC1(C(=O)NS(=O)(=O)c2cccc(OC(F)F)c2)CCN1C(=O)C1CC1 (centres undefined) | inactive |
| CN(C)CCOC(=O)C(c1ccccc1)C1(O)CCCC1 (centres undefined) | inactive |
| CC(=O)c1ccccc1NC(=O)CC1(CC(=O)O)CCCCC1 | inactive |
| CN(C1CCS(=O)(=O)C1)S(=O)(=O)c1ccc2ccccc2c1 (centres undefined) | inactive |
| CC(C)N=C1CCCC1C(=S)SSC(=S)C1CCCC1=NC(C)C (centres undefined) | 0.164 µM (active) |
| O=C(CCc1ccccc1)NNC(=O)COc1ccc(Cl)cc1 | inactive |
| COc1cccc(OCC(O)CN2CCN(CCO)CC2)c1 (centres undefined) | inactive |
| O=C1N[C@H](Cc2c[nH]c3ccccc23)COC(=O)[C@H](Cc2ccc(F)cc2)C/C=C\C[C@H]1CC(=O)N(CCO)Cc1ccccc1 | 16.4 µM (active) |
| COc1ccc(C(C(=O)NCC2CCCO2)N(C(=O)Cn2nnc3ccccc32)c2ccc(NC(C)=O)cc2)cc1OC (centres undefined) | inactive |
| COc1ccc(Cl)cc1NC(=O)CN(C)C(=O)c1cc2ccccc2cc1OC | 18.4 µM (active) |
| COc1cc(/C=C2/C(=O)NN(c3ccc(F)cc3)C2=O)cc([N+](=O)[O-])c1O | inactive |
| O=C(c1cc(C2CCCCN2S(=O)(=O)c2ccccc2)on1)N1CCOCC1 (centres undefined) | inactive |

| SMILES | Potency |
| --- | --- |
| NC(=O)Cn1nc([N+](=O)[O-])nc1Oc1ccc(Br)cc1 | inactive |
| COC(=O)c1ccc(S(=O)(=O)N2CCC(c3nc4ccccc4o3)CC2)cc1 | inactive |
| O=C(NCc1ccco1)/C(=C/c1cccc([N+](=O)[O-])c1)NC(=O)c1ccco1 | inactive |
| CC(NS(=O)(=O)c1ccc(OCC(=O)N2CCCC2)cc1)c1ccccc1 (centres undefined) | inactive |
| Cc1cc(C)c(C=NNc2nc3c([nH]2)c(=O)n(C)c(=O)n3C)c(C)c1 | inactive |
| O=C(NCCc1ccccn1)c1cc(-c2ccc(Cl)cc2)nc2ccccc12 | 18.4 µM (active) |
| CC1CCCCN1CCCNC(=O)Cn1ncc2c([nH]c3ccccc32)c1=O (centres undefined) | inactive |
| COC(=O)Cc1nc2c(N)nc(N)nc2[nH]c1=O | inactive |
| Cn1c(=O)c2c(nc(N/N=C/c3cccs3)n2Cc2ccc(Br)cc2)n(C)c1=O | 23.1 µM (active) |
| N/C(=N/O)c1cccn1Cc1ccccc1[N+](=O)[O-] | inactive |
| C=CCSc1nc2c(c(=O)[nH]1)C(C(C)C)C(C#N)=C(N)O2 (centres undefined) | inactive |
| CC(C)C[C@H]1CN([C@@H](CC(C)C)CN2CCC[C@@H]2CN2C(=O)C(=O)NC[C@@H]2Cc2ccccc2)C(=O)C(=O)N1CCc1ccccc1 | 16.4 µM (active) |
| COc1ccccc1C(=O)Nc1ccc(OCc2nnc3c4ccccc4c(C)nn23)cc1 | 13 µM (active) |
| CC(OC(=O)c1cc2ccccc2[nH]1)C(=O)N(C)c1ccccc1 (centres undefined) | inactive |
| CCOCCCNC(=O)C(NC(=O)CNC(=O)c1ccccc1)c1ccc(OC)cc1 (centres undefined) | inactive |
| Cc1c(C(=O)OCC(=O)N2CCCC2=O)oc2ccccc12 | inactive |
| CCOC(=O)Cc1csc(SCc2cc(=O)oc3cc(O)ccc23)n1 | 13 µM (active) |
| CC(C)C(=O)NC(C)c1nnc2n1CCN(Cc1cccc3ncccc13)CC2 (centres undefined) | inactive |
| O=Cc1cn(-c2ccccc2)nc1-c1ccccn1 | inactive |
| CN(CC(=O)Nc1ccccc1F)CC(=O)Nc1ccccc1Br | inactive |
| COc1cccc(N2CC(C(=O)NCc3n[nH]c(=O)c4ccccc34)CC2=O)c1 (centres undefined) | inactive |
| COc1ccc(NC(=O)CCn2ccnc2)c(OC)c1 | inactive |
| CC(NC(=O)c1ccccc1C(=O)O)c1ccc(-n2ccnc2)cc1 (centres undefined) | inactive |
| O=C(Nc1ccc2c(c1)OCO2)c1cc(-c2cccc(Cl)c2)on1 | inactive |
| Cc1ccc(N=Nc2c(C)[nH]n(-c3ccccc3)c2=O)cc1 | inactive |

| SMILES | Potency |
| --- | --- |
| O=C(Nc1c(C(=O)N2CCN(c3ccc(F)cc3)CC2)oc2ccccc12)c1ccco1 | 18.4 µM (active) |
| Cc1ccc(-c2onc(C)c2C)cc1S(=O)(=O)Nc1ccccn1 | inactive |
| CCc1ccc(NC(=O)CN2C(=O)CCSc3ccc(S(=O)(=O)N4CCCC4)cc32)cc1 | inactive |
| Cc1cccc(C(=O)O)c1[N+](=O)[O-] | inactive |
| O=C(O)c1cc([N+](=O)[O-])c(Nc2cccc3ccccc23)c([N+](=O)[O-])c1 | inactive |
| COc1cc(OC)c(C(=O)NNC(=O)c2ccccc2-n2cccc2)cc1OC | inactive |
| CC(C)(C)NC(=O)NC(=O)COC(=O)CCC1CCCCC1 | inactive |
| CCn1c(=O)cc(SCC(=O)NCc2ccc3c(c2)OCO3)c2ccccc21 | inactive |
| COc1cc(C(=O)NCc2nnc(SCC(=O)Nc3nc4ccc(C)cc4s3)o2)cc(OC)c1OC | 4.61 µM (active) |
| CCOC(=O)N1CCN(C(=S)Nc2ccc(C)cc2C)CC1 | inactive |
| Cc1ccc(S(=O)(=O)n2nc(OC(=O)C(C)(C)C)cc2N)cc1 | inactive |
| COc1c(C(C)C)oc2cc3oc(=O)ccc3cc12 | inactive |
| COc1ccc(CC2(CO)CCN(Cc3cnn(C)c3)CC2)cc1 | inactive |
| CC(C)NC(=O)N1CC[C@@]2(CCCN(C(=O)c3ccco3)C2)C1 | inactive |
| NC(=O)Cc1ccc2sc(-c3ccccc3)nc2c1 | inactive |
| O=C(NN=Cc1ccccc1O)NN=Cc1ccccc1O | 5.8 µM (active) |
| CCN(Cc1ccncc1)C(=O)c1cccc(S(=O)(=O)N2CCOCC2)c1 | inactive |
| CC(C)(O)CCC(O)[C@@](C)(O)C1CC[C@]2(O)C3=CC(=O)C4CC(O)C(O)C[C@]4(C)C3CC[C@]12C (some centres undefined) | inactive |
| CC(=O)Nc1ccc(C(=O)Nc2cc(S(=O)(=O)N3CCOCC3)ccc2N2CCOCC2)cc1 | inactive |
| CC(C)N1C(=O)c2ccccc2NC(=O)C1C(=O)NCc1cccs1 (centres undefined) | inactive |
| CCN(CC)CCn1c2ccc(Cl)cc2c2nc(C)sc21 | 23.1 µM (active) |
| CCNC(=O)N1CCN(S(=O)(=O)c2ccc3c(c2)OCCCO3)CC1 | inactive |
| CCCc1cc(-c2n[nH]c(=S)n2Cc2ccccc2)cs1 | 29.1 µM (active) |
| N#Cc1cccc(CN2CCC(=O)N([C@H](CO)c3ccccc3)CC2)c1 | inactive |
